Assay results taken from the supplement of paper PMC10849652.
Targets with a hit are over-represented here; the source holds about 8,800 in all. About 0.5% of all pairs of compound and target were hits.

Tests used:
Test in all cases: log2 fold change, soluble protein after heating vs DMSO (PISA); higher = thermal stabilisation; K562 lysate, 10 uM; active = over 0.2 and 3.5 SD of the protein, either way, in both replicates (recomputed)
[1] = compound: NCC(=O)Nc1ccc(-n2nc(C(F)(F)F)cc2-c2ccc3c(ccc4ccccc43)c2)cc1
Method in brief: (§1)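 Dounce homogenisation of K562 pellets in PBS pH 7.4 with 1 mM MgCl2 produced a crude extract, used at 1 mg/mL protein. Exposure to 10 μM compound lasted 30 min, and aliquots were then heated for 3 min across 48°C-58°C, pooled and brought to 0.5% NP-40 at 4°C. The supernatant after 21,000xg for 90 min was quantified by TMTpro 16plex LC-MS/MS with channel sums equalised. Duplicate values are given as log-two fold change in thermal stability relative to solvent controls.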

[2] = compound: O=C(CCCCCCC(=O)Nc1ccccc1)NO [vorinostat]
Method in brief: as §1

[3] = compound: O=C(O)c1ccc2c(c1)nc(Nc1cccc(Cl)c1)c1ccncc12 [silmitasertib]
Method in brief: as §1

[4] = compound: O=C1NC(=O)C(c2cnc3ccccn23)=C1c1cn2c3c(cc(F)cc13)CN(C(=O)N1CCCCC1)CC2
Method in brief: as §1

[5] = compound: c1cn2cc(-c3ccc4cn[nH]c4c3)nc(Nc3ccc(N4CCOCC4)cc3)c2n1 [entospletinib]
Method in brief: as §1

Measured: log2 fold change

DNAJC3 (UniProt Q13217)
inactive: [1] -0.029 | [2] 0.064 | [3] 0.017 | [4] 0.033 | [5] 0

DENND1B (UniProt Q6P3S1)
active: [2] -1.3
inactive: [1] -0.063 | [3] 0.28 | [4] -0.076

DAPK1 isoform 3 (UniProt P53355)
inactive: [1] 0.09 | [2] -0.477 | [4] 0.004
active: [3] 0.833

CTPS1 (UniProt P17812)
active: [2] 0.565
inactive: [1] -0.007 | [3] 0.028 | [4] -0.008 | [5] -0.005

DMXL1 (UniProt Q9Y485)
inactive: [1] 0.022 | [3] 0.044 | [4] -0.013 | [5] 0.022
active: [2] -0.237

DNAH5 (UniProt Q8TE73)
inactive: [1] 0.008 | [2] 0.113 | [3] -0.179

CHML (UniProt P26374)
active: [2] -0.286
inactive: [1] 0.029 | [3] 0.003 | [4] -0.022 | [5] 0.006

CNOT6L (UniProt Q96LI5)
inactive: [1] 0.019 | [2] -0.032 | [3] 0.004 | [4] 0.017 | [5] 0

DLGAP5 (UniProt Q15398)
active: [2] -0.252
inactive: [1] -0.008 | [3] -0.002 | [4] -0.006 | [5] -0.004

DNAAF5 (UniProt Q86Y56)
active: [2] -0.313
inactive: [1] 0.029 | [3] 0.129 | [4] 0.02 | [5] -0.012

CYP51A1 (UniProt Q16850)
inactive: [1] -0.065 | [2] 0.017 | [3] -0.084 | [5] 0.024
active: [4] 0.864

CORO1A (UniProt P31146)
inactive: [1] 0.094 | [3] -0.003 | [4] 0.025 | [5] 0.116
active: [2] -0.412

CHFR (UniProt Q96EP1)
inactive: [1] -0.219 | [2] -0.143 | [3] 0.057 | [4] 0.004 | [5] -0.083

DFFB (UniProt O76075)
active: [2] 0.258
inactive: [1] -0.003 | [3] -0.025 | [4] 0.013 | [5] -0.011

CLASP1 isoform 4 (UniProt Q7Z460)
Sequence of UniProt Q7Z460 (Q7Z460 whole entry, looked up): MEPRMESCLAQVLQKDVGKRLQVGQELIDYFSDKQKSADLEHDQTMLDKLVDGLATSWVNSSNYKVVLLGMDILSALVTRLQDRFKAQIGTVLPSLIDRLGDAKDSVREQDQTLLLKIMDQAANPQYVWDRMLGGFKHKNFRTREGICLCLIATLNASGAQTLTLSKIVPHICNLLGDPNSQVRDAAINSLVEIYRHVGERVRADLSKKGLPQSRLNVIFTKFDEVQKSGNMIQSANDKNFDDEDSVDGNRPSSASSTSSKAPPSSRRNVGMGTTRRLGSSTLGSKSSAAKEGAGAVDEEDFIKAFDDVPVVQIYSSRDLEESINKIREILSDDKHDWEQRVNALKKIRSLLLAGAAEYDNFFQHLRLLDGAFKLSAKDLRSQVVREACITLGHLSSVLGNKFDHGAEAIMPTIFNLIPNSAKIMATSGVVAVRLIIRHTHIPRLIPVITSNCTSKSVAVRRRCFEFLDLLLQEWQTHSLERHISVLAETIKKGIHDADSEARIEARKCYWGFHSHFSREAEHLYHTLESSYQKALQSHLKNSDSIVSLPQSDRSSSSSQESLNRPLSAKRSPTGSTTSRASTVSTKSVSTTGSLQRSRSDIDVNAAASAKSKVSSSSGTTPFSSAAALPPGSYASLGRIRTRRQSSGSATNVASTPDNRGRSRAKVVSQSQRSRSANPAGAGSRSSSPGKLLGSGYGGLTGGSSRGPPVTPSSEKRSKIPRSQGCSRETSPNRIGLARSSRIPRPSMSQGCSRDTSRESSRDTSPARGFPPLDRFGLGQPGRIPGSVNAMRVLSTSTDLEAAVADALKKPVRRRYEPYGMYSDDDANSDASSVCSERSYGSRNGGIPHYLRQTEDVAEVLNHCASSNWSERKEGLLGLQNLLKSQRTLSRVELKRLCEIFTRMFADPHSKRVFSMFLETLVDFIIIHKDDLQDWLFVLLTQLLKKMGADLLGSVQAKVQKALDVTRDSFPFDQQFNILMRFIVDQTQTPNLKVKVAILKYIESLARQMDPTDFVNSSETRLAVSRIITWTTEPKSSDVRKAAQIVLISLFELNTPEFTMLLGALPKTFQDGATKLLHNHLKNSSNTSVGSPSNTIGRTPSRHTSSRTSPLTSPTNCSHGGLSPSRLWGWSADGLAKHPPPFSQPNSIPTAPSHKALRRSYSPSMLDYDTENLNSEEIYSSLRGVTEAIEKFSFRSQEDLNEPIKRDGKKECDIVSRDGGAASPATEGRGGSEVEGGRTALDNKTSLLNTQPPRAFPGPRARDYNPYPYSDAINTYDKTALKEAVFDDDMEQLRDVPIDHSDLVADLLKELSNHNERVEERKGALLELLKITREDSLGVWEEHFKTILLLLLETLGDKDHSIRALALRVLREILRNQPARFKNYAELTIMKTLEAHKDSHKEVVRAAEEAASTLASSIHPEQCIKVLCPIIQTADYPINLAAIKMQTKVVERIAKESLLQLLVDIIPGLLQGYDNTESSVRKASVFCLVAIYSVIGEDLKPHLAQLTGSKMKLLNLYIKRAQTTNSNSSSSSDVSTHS
inactive: [1] -0.214 | [2] 0.167 | [3] 0.06

CMBL (UniProt Q96DG6)
Sequence of UniProt Q96DG6 (Q96DG6 whole entry, looked up): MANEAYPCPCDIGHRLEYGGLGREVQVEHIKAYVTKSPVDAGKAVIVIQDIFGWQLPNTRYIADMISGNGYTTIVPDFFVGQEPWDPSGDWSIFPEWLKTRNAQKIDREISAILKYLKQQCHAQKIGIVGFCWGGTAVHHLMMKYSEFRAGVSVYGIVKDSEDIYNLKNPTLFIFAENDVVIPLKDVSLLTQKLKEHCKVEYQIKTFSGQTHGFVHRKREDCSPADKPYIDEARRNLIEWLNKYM
inactive: [1] -0.065 | [2] 0.09 | [3] 0.042 | [4] 0.071 | [5] 0.037

CLIC2 (UniProt O15247)
active: [2] -0.369
inactive: [1] 0.022 | [3] -0.018 | [4] 0.029 | [5] 0.005

CHUK (UniProt O15111)
active: [2] -0.492
inactive: [1] -0.016 | [3] 0.103 | [4] 0.054 | [5] 0.012

COG7 (UniProt P83436)
active: [2] -0.287
inactive: [1] -0.013 | [3] 0.06 | [4] 0.034 | [5] 0.033

DPM1 (UniProt O60762)
inactive: [1] 0.05 | [2] -0.01 | [3] -0.016 | [4] -0.011 | [5] 0.02

DES (UniProt P17661)
inactive: [1] 0.108 | [2] 0.097 | [3] 0.03 | [4] 0.05 | [5] 0.027

DOCK7 (UniProt Q96N67)
inactive: [1] 0.032 | [3] 0.053 | [4] -0.019 | [5] -0.039
active: [2] -0.348

CKM (UniProt P06732)
inactive: [1] 0.003 | [2] -0.053 | [3] -0.025 | [4] -0.014 | [5] -0.026

CSK (UniProt P41240)
inactive: [1] -0.008 | [2] -0.262 | [3] -0.006 | [4] -0.021 | [5] 0.195

DNAJC1 (UniProt Q96KC8)
inactive: [1] 0.003 | [2] 0.017 | [3] 0.025 | [4] -0.007 | [5] -0.032

CHURC1 isoform 2 (UniProt Q8WUH1)
active: [2] 0.285
inactive: [1] -0.048 | [3] -0.039 | [4] -0.043 | [5] -0.128

CSDE1 isoform 4 (UniProt O75534)
active: [2] -0.33
inactive: [1] -0.004 | [3] 0.015 | [4] -0.009 | [5] 0.04

CKAP5 (UniProt Q14008)
active: [2] -0.269
inactive: [1] -0.013 | [3] 0.011 | [4] 0.002 | [5] 0.005

CORO7 (UniProt P57737)
inactive: [1] -0.053 | [2] -0.019 | [3] -0.017 | [4] 0.019 | [5] -0.045

DOK1 (UniProt Q99704)
inactive: [1] -0.036 | [3] -0.043 | [4] -0.012 | [5] -0.011
active: [2] -0.297

DNA2 (UniProt P51530)
Sequence of UniProt P51530 (P51530 whole entry, looked up): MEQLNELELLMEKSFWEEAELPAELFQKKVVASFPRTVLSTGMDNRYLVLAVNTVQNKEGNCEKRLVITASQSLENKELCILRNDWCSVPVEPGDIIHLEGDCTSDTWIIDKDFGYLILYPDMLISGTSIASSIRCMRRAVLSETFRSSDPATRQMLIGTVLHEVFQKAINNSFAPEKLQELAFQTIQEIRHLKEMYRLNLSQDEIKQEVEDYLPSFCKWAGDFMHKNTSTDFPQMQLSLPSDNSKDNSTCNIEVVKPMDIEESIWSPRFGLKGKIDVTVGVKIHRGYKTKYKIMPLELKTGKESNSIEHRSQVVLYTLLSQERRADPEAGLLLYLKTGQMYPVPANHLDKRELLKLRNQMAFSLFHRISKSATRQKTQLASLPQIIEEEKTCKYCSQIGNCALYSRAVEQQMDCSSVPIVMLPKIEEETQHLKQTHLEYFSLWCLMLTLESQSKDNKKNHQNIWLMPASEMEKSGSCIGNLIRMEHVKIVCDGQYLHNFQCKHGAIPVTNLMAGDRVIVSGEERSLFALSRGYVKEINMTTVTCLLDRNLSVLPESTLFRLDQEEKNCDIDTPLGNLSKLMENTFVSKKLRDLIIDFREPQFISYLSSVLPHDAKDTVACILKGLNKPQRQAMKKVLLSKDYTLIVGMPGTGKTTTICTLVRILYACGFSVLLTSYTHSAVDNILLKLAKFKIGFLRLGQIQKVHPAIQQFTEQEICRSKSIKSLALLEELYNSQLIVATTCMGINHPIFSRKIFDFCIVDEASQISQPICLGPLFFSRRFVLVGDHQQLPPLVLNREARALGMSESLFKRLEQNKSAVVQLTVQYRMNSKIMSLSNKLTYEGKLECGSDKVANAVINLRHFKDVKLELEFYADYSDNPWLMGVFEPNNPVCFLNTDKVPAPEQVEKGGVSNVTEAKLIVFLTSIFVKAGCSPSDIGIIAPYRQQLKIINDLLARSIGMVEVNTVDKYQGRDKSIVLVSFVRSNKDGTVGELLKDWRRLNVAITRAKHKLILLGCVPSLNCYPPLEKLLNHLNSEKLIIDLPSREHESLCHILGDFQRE
inactive: [1] -0.059 | [3] 0.127 | [4] -0.027 | [5] -0.053
active: [2] -0.448

CNTN4 (UniProt Q8IWV2)
inactive: [1] 0.173 | [2] -0.026 | [3] -0.09 | [4] 0.274 | [5] 0.06

DENND4A isoform 2 (UniProt Q7Z401)
active: [2] -0.379
inactive: [1] 0.046 | [3] 0.043 | [4] -0.02 | [5] -0.013

DENND6A (UniProt Q8IWF6)
active: [2] -0.38
inactive: [1] -0.049 | [3] 0.1 | [4] -0.07 | [5] -0.051

DNM2 (UniProt P50570)
active: [2] -0.27
inactive: [1] 0.011 | [3] 0.061 | [4] -0.021 | [5] 0.014

CUX1 isoform 3 (UniProt P39880)
Sequence of UniProt P39880 (P39880 whole entry, looked up): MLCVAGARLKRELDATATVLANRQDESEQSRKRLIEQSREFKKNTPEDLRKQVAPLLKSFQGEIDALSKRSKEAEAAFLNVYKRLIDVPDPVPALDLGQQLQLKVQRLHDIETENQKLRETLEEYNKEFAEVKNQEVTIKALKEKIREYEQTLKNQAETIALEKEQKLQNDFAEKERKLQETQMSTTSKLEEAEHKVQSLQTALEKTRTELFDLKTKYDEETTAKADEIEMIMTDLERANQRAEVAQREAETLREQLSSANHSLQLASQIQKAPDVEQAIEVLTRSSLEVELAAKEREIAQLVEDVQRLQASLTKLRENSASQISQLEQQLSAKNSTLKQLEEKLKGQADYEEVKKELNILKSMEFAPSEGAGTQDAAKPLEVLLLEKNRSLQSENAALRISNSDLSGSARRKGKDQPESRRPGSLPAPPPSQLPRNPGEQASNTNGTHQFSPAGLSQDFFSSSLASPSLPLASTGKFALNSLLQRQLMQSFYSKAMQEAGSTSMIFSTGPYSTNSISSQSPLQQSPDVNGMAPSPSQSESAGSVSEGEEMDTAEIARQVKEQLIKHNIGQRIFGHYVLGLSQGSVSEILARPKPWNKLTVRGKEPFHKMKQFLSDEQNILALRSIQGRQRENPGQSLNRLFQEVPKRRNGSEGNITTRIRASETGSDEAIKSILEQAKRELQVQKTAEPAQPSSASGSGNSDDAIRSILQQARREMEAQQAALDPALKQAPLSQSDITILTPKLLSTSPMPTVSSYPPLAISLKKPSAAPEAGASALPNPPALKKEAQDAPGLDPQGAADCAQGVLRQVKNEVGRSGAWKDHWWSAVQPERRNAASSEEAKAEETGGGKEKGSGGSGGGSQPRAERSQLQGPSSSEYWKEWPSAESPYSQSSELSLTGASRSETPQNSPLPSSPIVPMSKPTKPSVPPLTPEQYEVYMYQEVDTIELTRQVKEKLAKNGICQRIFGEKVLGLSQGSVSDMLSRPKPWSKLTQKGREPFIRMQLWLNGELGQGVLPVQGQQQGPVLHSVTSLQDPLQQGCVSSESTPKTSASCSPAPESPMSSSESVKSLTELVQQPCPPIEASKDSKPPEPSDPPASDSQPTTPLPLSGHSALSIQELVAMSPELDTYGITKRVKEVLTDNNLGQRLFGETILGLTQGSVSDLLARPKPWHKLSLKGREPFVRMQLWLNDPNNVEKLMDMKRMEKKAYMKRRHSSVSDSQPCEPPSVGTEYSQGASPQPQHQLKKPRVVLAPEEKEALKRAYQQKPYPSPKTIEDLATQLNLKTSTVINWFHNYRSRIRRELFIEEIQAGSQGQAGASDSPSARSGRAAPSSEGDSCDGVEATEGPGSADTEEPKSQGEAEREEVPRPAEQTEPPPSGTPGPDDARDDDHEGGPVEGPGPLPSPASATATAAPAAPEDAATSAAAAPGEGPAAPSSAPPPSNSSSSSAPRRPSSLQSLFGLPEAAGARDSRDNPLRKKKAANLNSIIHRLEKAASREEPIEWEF
inactive: [1] 0.008 | [2] 0.005 | [3] 0.025 | [4] -0.022 | [5] -0.014

DBF4 (UniProt Q9UBU7)
inactive: [1] 0.059 | [2] -0.226 | [3] -0.138 | [4] 0.028 | [5] 0.002

COG2 (UniProt Q14746)
inactive: [1] -0.031 | [3] 0.055 | [4] 0.061 | [5] 0.058
active: [2] -0.315

DNAH10 (UniProt Q8IVF4)
inactive: [1] 0.103 | [2] 0.065 | [3] 0 | [4] 0.069 | [5] 0.065

CNOT4 isoform 6 (UniProt O95628)
inactive: [1] -0.028 | [2] 0.046 | [3] -0.032 | [4] -0.057 | [5] -0.011

CNOT2 (UniProt Q9NZN8)
active: [2] -0.207
inactive: [1] 0.044 | [3] 0.015 | [4] -0.009 | [5] -0.015

DCP1A (UniProt Q9NPI6)
inactive: [1] -0.03 | [3] 0.022 | [4] 0.011 | [5] 0.027
active: [2] -0.234

CRABP2 (UniProt P29373)
Sequence of UniProt P29373 (P29373 whole entry, looked up): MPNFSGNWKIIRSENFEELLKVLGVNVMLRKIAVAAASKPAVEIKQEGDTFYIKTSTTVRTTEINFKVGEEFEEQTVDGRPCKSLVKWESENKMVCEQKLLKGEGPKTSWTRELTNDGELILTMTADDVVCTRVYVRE
inactive: [1] 0.169 | [2] 0.18 | [3] -0.05 | [4] 0.007 | [5] -0.209

CYCS (UniProt P99999)
Sequence of UniProt P99999 (P99999 whole entry, looked up): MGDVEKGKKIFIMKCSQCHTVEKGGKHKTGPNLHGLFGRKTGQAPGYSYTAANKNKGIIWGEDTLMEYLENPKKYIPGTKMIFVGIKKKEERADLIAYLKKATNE
inactive: [1] 0.017 | [2] 0.114 | [3] -0.004 | [4] 0.033 | [5] 0.011

COQ8A (UniProt Q8NI60)
inactive: [1] -0.043 | [2] -0.042 | [3] -0.161 | [4] 0.016 | [5] 0.053

DHRS3 (UniProt O75911)
Sequence of UniProt O75911 (O75911 whole entry, looked up): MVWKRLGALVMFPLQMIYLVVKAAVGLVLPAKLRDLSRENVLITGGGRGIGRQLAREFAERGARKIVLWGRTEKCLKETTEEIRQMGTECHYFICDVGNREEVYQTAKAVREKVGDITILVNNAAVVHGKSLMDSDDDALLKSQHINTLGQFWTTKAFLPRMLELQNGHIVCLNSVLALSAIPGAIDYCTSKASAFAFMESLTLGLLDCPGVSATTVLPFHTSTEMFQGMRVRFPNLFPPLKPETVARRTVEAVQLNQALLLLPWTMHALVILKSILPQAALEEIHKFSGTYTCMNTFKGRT
inactive: [1] 0.032 | [2] -0.055 | [3] -0.062 | [4] 0.025 | [5] 0.096

DDX54 isoform 2 (UniProt Q8TDD1)
inactive: [1] 0.131 | [2] 0.066 | [3] -0.006 | [4] -0.008 | [5] -0.009

CKAP2 (UniProt Q8WWK9)
active: [1] 0.434
inactive: [2] 0.011 | [3] -0.013 | [4] -0.044 | [5] 0.033

DCTN1 isoform 4 (UniProt Q14203)
inactive: [1] 0.144 | [2] -0.143 | [3] -0.027 | [4] 0.011 | [5] -0.085

DIAPH3 (UniProt Q9NSV4)
active: [2] -0.584
inactive: [1] -0.047 | [3] 0.067 | [4] -0.006 | [5] -0.017

CNIH4 (UniProt Q9P003)
Sequence of UniProt Q9P003 (Q9P003 whole entry, looked up): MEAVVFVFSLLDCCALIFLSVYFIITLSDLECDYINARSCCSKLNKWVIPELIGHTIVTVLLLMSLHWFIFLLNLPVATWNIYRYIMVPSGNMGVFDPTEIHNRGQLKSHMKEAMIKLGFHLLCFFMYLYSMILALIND
inactive: [1] 0.09 | [2] 0.08 | [3] 0.055 | [4] 0.114 | [5] 0.038

COG3 (UniProt Q96JB2)
inactive: [1] 0.011 | [3] 0.123 | [4] 0.06 | [5] -0.017
active: [2] -0.314

CSPP1 (UniProt Q1MSJ5)
inactive: [1] 0.122 | [2] 0.085 | [3] -0.027 | [4] 0.043 | [5] 0.003

CHEK2 (UniProt O96017)
inactive: [1] -0.021 | [2] -0.128 | [3] 0.04 | [4] -0.006 | [5] -0.033
